Our source for the z-score values is PubChem BioAssay.

Each structure is given as a SMILES string.

A short description of the assay: adipocyte viability effects, profiling panel, cell-based, 3T3-L1 adipocytes, calcein-AM fluorescence, 48 h, basal (AID 1163). Also: test concentration not given here. The following applies: 3T3-L1 adipocytes viability, higher = more signal.
`O=C1C2C=CC(C(O)Cc3ccccc3)N(n3cnnc3)C2C(=O)N1Cc1ccccc1` (stereo unspecified): the z-score is 0.549.

With `Cc1ccc(S[C@]2(C(=O)NCCCN(C)C)CC(=O)N(Cc3ccccc3C(F)(F)F)[C@@H]2c2ccc(CO)cc2)cc1`, the z-score was -0.22. For `COc1cc(C(O)C2C=CC3C(=O)NC(=O)C3N2Nc2ccccn2)cc(OC)c1OC` (stereo unspecified), the z-score was -0.66. As to `C=CCNC(=O)[C@H]1[C@@H]2C(=O)O[C@@H](c3ccccc3)[C@@H](c3ccccc3)N2[C@@H](c2ccccc2OCCO)[C@]12C(=O)Nc1ccc(C#CCC(C(=O)OC)C(=O)OC)cc12`, the z-score is -0.72. In the case of `COCCOC(=O)N1C(=O)[C@@]2(c3cc(C#CCNC(N)=O)ccc31)[C@H](C(=O)N1CCN(c3ncccn3)CC1)[C@H]1C(=O)O[C@H](c3ccccc3)[C@H](c3ccccc3)N1[C@@H]2c1ccc(OCCO)cc1` it was 0.148; in that of `CCOC(=O)C[C@H]1[C@H](OC(=O)c2ccc(C(=O)c3ccccc3)cc2)[C@@H](NC(=O)c2ccc3ccccc3c2)c2cc(OCCCO)ccc2N1C(=O)Cc1ccc(OC)cc1`, 0.539; in that of `C[C@H]1NC(=O)[C@@]23C(=O)N[C@@H](Cc4ccccc4)C2[C@H](C)[C@@]2(C)O[C@H]2C3/C=C/C/C=C\CNC(=O)[C@@H]2CCCN2C1=O` (stereo partly specified), 0.286.

In the case of `C=C(CCCC)/C(=C/C[C@@H](OC(=O)c1ccncc1)c1ccc(OCCO)cc1)c1cc(C(=O)OC)ccc1OC`, the z-score was -0.18.

For the compound `CN1C(=O)C2C=CC(C(O)c3ccc([N+](=O)[O-])cc3)N(N3CCCCC3)C2C1=O` (stereo unspecified), the z-score is -0.69. With `CC(C)C(=C=CC[C@H](O)c1ccc(OCCO)cc1)CCO`, the z-score is 0.799.

Take `C[C@H]1C2[C@H](Cc3ccccc3)NC(=O)[C@]23C(=O)N[C@H](Cc2ccccc2)C(=O)N2CCC[C@H]2C(=O)NC/C=C\C/C=C/C3[C@@H]2O[C@]12C` (stereo partly specified): the z-score is 0.993. In the case of `CN(C)CCCCCCNC(=O)[C@H]1C[C@H]2C(=O)N[C@@H](CCCCN)C(=O)N2[C@H]1c1cccc(OCCO)c1` it was 0.414. The same measure for `C=CCC(OC(C)=O)[C@@H]1[C@@H](N(Cc2cc3ccccc3o2)C(=O)c2cccc3ccccc23)c2cc(OCCCO)ccc2N1C(=O)c1ccc(-c2ccccc2)cc1` (stereo partly specified): 0.509. Consider `COC(=O)[C@@]1(Cc2ccc(OC)cc2)[C@H]2c3cc(C(=O)N4CCCC4)n(Cc4ccc(O)c(OC)c4)c3C[C@H]2CN1C(=O)c1ccccc1`, for which the z-score was 0.174.

Regarding `COC(=O)[C@@]1(Cc2ccc(OC)cc2)[C@H]2c3cc(C(=O)N4CCCC4)n(Cc4ccc(C)c(F)c4F)c3C[C@H]2CN1C(=O)c1ccccc1`, the z-score is 0.0891. The same measure for `C=CCOC(=O)[C@H]1[C@@H]2C(=O)O[C@@H](c3ccccc3)[C@@H](c3ccccc3)N2[C@@H](c2ccc(OCCOC(=O)[C@@H]3C[C@@H]4C(=O)N[C@@H](CCCCNC(C)=O)C(=O)N4[C@@H]3c3ccc(O)cc3)cc2)[C@]12C(=O)Nc1ccccc12`: 1.85; for `COC(=O)[C@@]1(Cc2ccc(OC)cc2)[C@H]2c3cc(C(=O)N(C)C)n(Cc4ccc(S(C)(=O)=O)cc4)c3C[C@H]2CN1C(=O)c1ccccc1`: 0.449; for `CC(C)=CCN[C@H](CO)c1ccccc1`: 1.93. The same measure for `COC(=O)[C@@]1(Cc2ccc(F)cc2)[C@H]2c3cc(C(=O)N4CCCC4)n(Cc4ccc(S(C)(=O)=O)cc4)c3C[C@H]2CN1C(=O)c1ccccc1`: 0.582; for `COc1ccc(C#Cc2ccc3c(c2)[C@]2(C(=O)N3)[C@H](C(=O)Nc3nc4ccccc4s3)[C@H]3C(=O)O[C@H](c4ccccc4)[C@H](c4ccccc4)N3[C@@H]2c2ccc(O)cc2)cc1`: 0.341; for `[N-]=[N+]=Nc1ccccc1[C@H]1OC(c2ccc(OCCCO)cc2)=N[C@@]1(CCS(=O)(=O)c1ccccc1)C(N)=O`: 0.733.

Consider `CC(C)c1ccc(NN2C(C(O)c3ccc(B(O)O)cc3)C=CC3C(=O)N(c4ccccc4)C(=O)C32)cc1` (stereo unspecified), for which the z-score was -0.386. Turning to `COC(=O)[C@@]1(Cc2ccc(F)cc2)[C@H]2c3cc(C(=O)N(C)C)n(Cc4ccccc4)c3C[C@H]2CN1C(=O)c1ccccc1`, the z-score was -0.184. Take `[N-]=[N+]=Nc1ccccc1[C@@H]1OC(c2ccc(OCCCO)cc2)=N[C@]1(Cc1ccccc1)C(=O)N1CCOCC1`: the z-score was -1.63. The same measure for `CN(C)C(=O)[C@]1(Cc2ccccc2N=[N+]=[N-])N=C(c2ccc(OCCCO)cc2)O[C@@H]1c1ccccc1N=[N+]=[N-]`: 0.899; for `CC(C)NC(=O)[C@@]1(c2ccc([N+](=O)[O-])cc2)CC(=O)N(C2CCCCC2)[C@@H]1c1ccc(CO)cc1I`: 1.
